Assay outcomes (PubChem)
Rows were chosen to be rich in hits. Some 4.5% of all compounds tested hit in one or more screens of this group.
Mdm2-MdmX inh – human Mdm2/MdmX binding inhibition; O15151+Q00987; SaOS-2 split-luciferase Mdm2/MdmX complementation, luminescence; inhibition, % at 8 µM; 3% of 330,000 active; AID 485346;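 active = inhibition of at least 50% at 8 µM in the primary screen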
Target sequence (O15151 whole entry, looked up): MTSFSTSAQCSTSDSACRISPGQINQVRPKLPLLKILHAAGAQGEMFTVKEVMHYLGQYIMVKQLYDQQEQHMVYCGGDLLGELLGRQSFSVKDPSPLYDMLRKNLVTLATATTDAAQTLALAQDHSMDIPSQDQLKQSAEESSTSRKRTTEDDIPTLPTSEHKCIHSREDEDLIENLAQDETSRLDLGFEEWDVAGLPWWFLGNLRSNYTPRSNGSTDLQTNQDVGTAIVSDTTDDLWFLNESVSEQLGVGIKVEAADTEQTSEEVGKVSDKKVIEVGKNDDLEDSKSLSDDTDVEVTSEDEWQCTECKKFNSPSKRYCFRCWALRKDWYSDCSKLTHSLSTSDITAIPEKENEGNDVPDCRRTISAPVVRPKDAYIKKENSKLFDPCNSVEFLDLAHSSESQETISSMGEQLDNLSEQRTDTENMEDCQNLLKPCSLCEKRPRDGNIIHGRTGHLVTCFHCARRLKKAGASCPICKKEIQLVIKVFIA
Target sequence (Q00987 whole entry, looked up): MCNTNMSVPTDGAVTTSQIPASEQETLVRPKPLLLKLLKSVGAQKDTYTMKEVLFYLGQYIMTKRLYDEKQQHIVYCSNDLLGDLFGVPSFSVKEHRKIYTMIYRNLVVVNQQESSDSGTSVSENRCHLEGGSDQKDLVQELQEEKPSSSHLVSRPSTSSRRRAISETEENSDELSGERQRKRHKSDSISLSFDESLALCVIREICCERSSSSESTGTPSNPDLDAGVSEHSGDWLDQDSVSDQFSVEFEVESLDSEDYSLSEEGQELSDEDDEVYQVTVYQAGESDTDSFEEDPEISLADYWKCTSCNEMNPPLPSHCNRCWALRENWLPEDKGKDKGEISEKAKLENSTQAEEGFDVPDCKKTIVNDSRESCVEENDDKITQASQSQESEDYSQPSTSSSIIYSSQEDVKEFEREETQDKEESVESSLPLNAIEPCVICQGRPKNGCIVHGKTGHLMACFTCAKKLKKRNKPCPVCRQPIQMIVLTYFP
Gli-Sufu antag – antagonists of Gli-Sufu signaling; inhibition, % at 5 µM; 0.74% of 340,000 active; Sufu-KO-LIGHT fibroblasts, Gli luciferase reporter luminescence;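 active = inhibition above about 55%, limit read from the data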;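 also: 0% = DMSO-treated cells and 100% = wells with medium but no cells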
aSyn 5UTR inh – MLPCN primary screen, SNCA 5' untranslated region; 0.82% of 300,000 active; alpha-synuclein 5'UTR reporter, inhibitor activity; inhibition, % (tested at 7.5 µM); in the data active = inhibition above about 60%;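 also: H4 neuroglioblastoma cells stably carrying SNCA 5'UTR luciferase fusion; 0% = DMSO wells and 100% = positive control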
697 NFkB inh – lowers PMA/ionomycin-induced NF-kB signal in 697 B cells; 697 B-cell NF-kB luciferase reporter, 16 h; inhibition, % at 4 µM; 0.33% of 330,000 active; in the data active = inhibition above about 35%
CSC inhib – blocks cancer stem cells; inhibition, % at 7.5 µM; cancer stem cell-like cells viability, luminescence; 1.1% of 300,000 active; in the data active = inhibition above about 75%; tested in HMLE shEcad cells
Jurkat NFkB inh – inhibitors of the PMA/ionomycin-induced NF-kB reporter in Jurkat cells; PMA/ionomycin-induced NF-kB luciferase reporter, luminescence; inhibition, % at 4 µM; 0.53% of 330,000 active; in the data active = inhibition above about 50%
Jurkat NFkB conf – lowers PMA/ionomycin-induced NF-kB signal in Jurkat cells. inhibition, % at 4 µM. Jurkat NF-kB luciferase, 16 h. shares compounds with Jurkat NFkB inh. AID 435020. 27% of 2,700 active;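 active = inhibition reaching about 45% at 4 µM in either replicate, limit read from the data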;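 also: plate controls were PMA/ionomycin stimulated DMSO wells for no effect and unstimulated DMSO wells for full effect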
Numbers without * were called inactive.

How did C#CC[N+](C)(C)CCCCCCCC do in these assays?
Mdm2-MdmX inh: 22.5; Gli-Sufu antag: 21.2; aSyn 5UTR inh: 28.3; 697 NFkB inh: 0.5; CSC inhib: 9.8; Jurkat NFkB inh: 2.3

How did COc1cccc(NC(=O)c2cc3ccccc3o/c2=N\O)c1 do in these assays?
Mdm2-MdmX inh: -77.3; Gli-Sufu antag: -93.7; aSyn 5UTR inh: -39.5; 697 NFkB inh: -129.0; CSC inhib: 30.6; Jurkat NFkB inh: -159.1; Jurkat NFkB conf: -129.6

What do the screens show for `CCNC(=S)N/N=C/c1ccc(OCCOc2ccccc2C)cc1`?
Mdm2-MdmX inh: 36.6; Gli-Sufu antag: -8.1; aSyn 5UTR inh: -15.1; 697 NFkB inh: 32.7; CSC inhib: -7.1; Jurkat NFkB inh: 2.6

How did NNC(=O)c1cc2c(ccc3ccccc32)o1 do in these assays?
Mdm2-MdmX inh: 6.3; Gli-Sufu antag: -5.4; aSyn 5UTR inh: 7.6; 697 NFkB inh: -4.7; CSC inhib: -12.9; Jurkat NFkB inh: -5.0

Results for Cc1ccc(OCCCC(=O)Nc2ccc(Br)cc2)cc1 ?
Mdm2-MdmX inh: -1.9; Gli-Sufu antag: -1.5; aSyn 5UTR inh: -2.6; 697 NFkB inh: 27.5; CSC inhib: -13.8; Jurkat NFkB inh: 4.4

Results for C/C(=N\NC(=O)c1c(Br)c(C)nn1C)c1cccc(NC(=O)C2CCC2)c1 ?
Mdm2-MdmX inh: 3.0; Gli-Sufu antag: -3.5; aSyn 5UTR inh: -36.9; 697 NFkB inh: 11.2; CSC inhib: -5.8; Jurkat NFkB inh: -4.6

What do the screens show for `CCCN1CCC(=O)N([C@H](CSc2ccc(C)cc2)Cc2ccccc2)CC1`?
Mdm2-MdmX inh: 23.1; Gli-Sufu antag: 29.9; aSyn 5UTR inh: -5.7; 697 NFkB inh: 19.0; Jurkat NFkB inh: 6.8

Results for Cc1ccc(C2=Nc3ccccc3N=C(C(Cl)Cl)C2)cc1 ?
Mdm2-MdmX inh: -29.5; Gli-Sufu antag: -23.9; aSyn 5UTR inh: -76.0; 697 NFkB inh: -149.5; CSC inhib: 22.0; Jurkat NFkB inh: -162.3; Jurkat NFkB conf: -90.5

What do the screens show for `Cc1ccccc1CS(=O)(=O)c1ccc(C(=O)N2CCOCC2)cc1[N+](=O)[O-]`?
Mdm2-MdmX inh: 37.8; Gli-Sufu antag: 5.3; aSyn 5UTR inh: 38.4; 697 NFkB inh: 27.8; CSC inhib: -8.2; Jurkat NFkB inh: 17.1

What do the screens show for `O=C(Cn1cc(C(=O)C(F)(F)F)c2ccccc21)N1CCOCC1`?
Mdm2-MdmX inh: 7.9; Gli-Sufu antag: 1.9; aSyn 5UTR inh: 6.5; 697 NFkB inh: -22.6; CSC inhib: 1.5; Jurkat NFkB inh: -15.5

Results for COc1ccc(-c2csc(-c3cccs3)n2)c(OC)c1 ?
Mdm2-MdmX inh: -300.0; Gli-Sufu antag: -111.1; aSyn 5UTR inh: -125.9; 697 NFkB inh: -119.2; Jurkat NFkB inh: -186.2; Jurkat NFkB conf: -130.6

How did COc1ccc2cc(C3=CCCCC3)ncc2c1 do in these assays?
Mdm2-MdmX inh: -207.0; Gli-Sufu antag: -93.2; 697 NFkB inh: -220.5; CSC inhib: 19.2; Jurkat NFkB inh: -198.2; Jurkat NFkB conf: -115.2

How did C(=C\c1nc(-c2ccccc2)no1)/c1ccccc1 do in these assays?
Mdm2-MdmX inh: -193.4; aSyn 5UTR inh: -154.1; 697 NFkB inh: -201.9; CSC inhib: -0.4; Jurkat NFkB inh: -152.2; Jurkat NFkB conf: -82.3

Results for COc1ccc(OC)c(NC(=O)c2cccc(N3C(=O)C4C5C=CC(C6CC56)C4C3=O)c2)c1 (stereo not drawn) ?
Mdm2-MdmX inh: 2.9; Gli-Sufu antag: 52.4; aSyn 5UTR inh: -21.7; 697 NFkB inh: -9.3; CSC inhib: 3.0; Jurkat NFkB inh: 8.4

Results for CCCCN(C)S(=O)(=O)c1cc2c(cc1Br)CCN2C(=O)C1CC1 ?
Gli-Sufu antag: 8.6

Results for Cc1nc(C)c(NC(=O)OC(C)C)cc1NC(=O)OC(C)C ?
Mdm2-MdmX inh: 7.5; Gli-Sufu antag: -3.5; aSyn 5UTR inh: 13.6; 697 NFkB inh: 23.2; CSC inhib: -28.5; Jurkat NFkB inh: 4.2

Results for C/C(=N/NC(=O)c1ccc2nc[nH]c2c1)c1cccs1 ?
Mdm2-MdmX inh: -53.3; Gli-Sufu antag: -49.8; aSyn 5UTR inh: -18.9; 697 NFkB inh: -64.1; CSC inhib: 0.9; Jurkat NFkB inh: -61.2

How did O=C(O)c1ccc(N/N=C/c2ccc3c(c2)OCO3)cc1 do in these assays?
Mdm2-MdmX inh: 24.6; Gli-Sufu antag: 47.8; aSyn 5UTR inh: 94.3*; 697 NFkB inh: 29.3; CSC inhib: -7.2; Jurkat NFkB inh: 75.2*; Jurkat NFkB conf: 43.1

How did NC(=O)c1c(NC(=O)c2ccccc2F)sc2c1CCCC2 do in these assays?
Mdm2-MdmX inh: -188.5; Gli-Sufu antag: -102.3; aSyn 5UTR inh: -170.2; 697 NFkB inh: -194.3; CSC inhib: -9.2; Jurkat NFkB inh: -173.7; Jurkat NFkB conf: -107.6

What do the screens show for `C#CCOCCOCCOCCNc1nc(N2CCN(C(=O)CCCCCCCCCCNC(=O)[C@H]([C@@H](C)CC)n3cc(CCCCN=C(N)N)nn3)CC2)nc(N2CCN(C(=O)CCCCCCCCCCNC(=O)[C@H](CO)n3cc(CCCCCN)nn3)CC2)n1`?
Mdm2-MdmX inh: 4.1; Gli-Sufu antag: 11.1; 697 NFkB inh: -20.1; CSC inhib: 18.4; Jurkat NFkB inh: -6.6

Results for Clc1ccc(-c2nnc(-c3ccccc3)o2)c(Cl)c1 ?
Mdm2-MdmX inh: -125.3; Gli-Sufu antag: -118.8; aSyn 5UTR inh: 18.8; 697 NFkB inh: -241.5; CSC inhib: 25.2; Jurkat NFkB inh: -162.6; Jurkat NFkB conf: -75.2

What do the screens show for `Cc1c(C)c(C)c(C(=O)C2CCN(c3ccc([N+](=O)[O-])cn3)CC2)c(C)c1C`?
Mdm2-MdmX inh: 20.7; Gli-Sufu antag: 12.4; aSyn 5UTR inh: 16.2; 697 NFkB inh: -5.8; CSC inhib: -1.9; Jurkat NFkB inh: 72.8*; Jurkat NFkB conf: 12.2

Results for O=C(NC1CCN(Cc2ccccc2)CC1)C1CCN(S(=O)(=O)c2ccc(Cl)cc2)CC1 ?
Mdm2-MdmX inh: 22.0; Gli-Sufu antag: 22.1; aSyn 5UTR inh: 0.0; 697 NFkB inh: 8.3; Jurkat NFkB inh: 17.7

How did CN1/C(=C/C2CC(=O)N(c3ccc([N+](=O)[O-])cc3)C2=O)C(C)(C)c2ccccc21 (stereo not drawn) do in these assays?
Mdm2-MdmX inh: -9.6; Gli-Sufu antag: 1.8; aSyn 5UTR inh: -0.4; 697 NFkB inh: 5.5; CSC inhib: 15.6; Jurkat NFkB inh: 9.3

How did CC(C)(C)c1ccc(C(=O)Nc2ccc(Oc3cccnc3)nc2)cc1 do in these assays?
Mdm2-MdmX inh: 29.3; Gli-Sufu antag: -5.3; aSyn 5UTR inh: -45.5; 697 NFkB inh: -38.2; CSC inhib: 33.2; Jurkat NFkB inh: 51.7*; Jurkat NFkB conf: 48.1

Results for CC(=O)[C@@]1(O)C(C)CC2C3C=C(C)C4=Cc5c(cnn5-c5ccccc5)C[C@]4(C)C3C(O)C[C@@]21C (stereo partly drawn) ?
Gli-Sufu antag: 5.3; aSyn 5UTR inh: 80.8*; CSC inhib: 99.8*

How did Cc1ccc2c(c1)C(=O)N1[C@H]3c4cc(Cl)ccc4OC[C@@H]3[C@H](c3ccccc3)[C@]1(C)C(=O)N2 do in these assays?
Mdm2-MdmX inh: 47.3; Gli-Sufu antag: -4.0; 697 NFkB inh: 4.5; CSC inhib: 35.1; Jurkat NFkB inh: -11.2

What do the screens show for `O=C(C[C@H]1C/C=C\C[C@H](NC(=O)OCC2c3ccccc3-c3ccccc32)C(=O)O[C@@H](c2ccccc2)CNC1=O)NCCO`?
Mdm2-MdmX inh: 19.7; Gli-Sufu antag: 26.9; 697 NFkB inh: -8.0; CSC inhib: 10.0; Jurkat NFkB inh: -12.4
